# Values joined by “and” are separate entries in the source; they are usually repeats but may differ in a detail not shown here. Equal entries are not always repeated. A number with no mark means an inactive call. Results filed as inconclusive are left out. Entries that show only a call come without a potency. Some compounds were tested as several samples or in several runs, with calls that do not always agree. Active and inactive are the calls of the source. Unless noted, calls follow the shape of the dose curve; as a rule, active = well fitted curve in the direction sought with a large enough effect; inconclusive = small, poorly fitted or top-dose-only effect, or another doubt; inactive = no such curve, though single readings can be large; an effect the other way counts as inactive or inconclusive.
# Columns and labels:
# PA-1 = assay: Primary qHTS to identify gynecologic anti-cancer compounds using libraries of approved drugs and bioactive compounds (AID 1345084); conditions: Gynecologic cancer cell panel viability, ATPlite luminescence, 48 h; series mostly up to 57.5 µM; also: nearly all actives have a fitted effect of over 55% in size; also: potency is read from the fitted curve at half-maximal effect
# Outline: (§1)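 Cytotoxicity screen measuring ATP content by luciferase luminescence. Each compound is applied at five concentrations for 48 h at 37 C with 5% CO2.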
# SKOV3 = assay: as above; conditions: Gynecologic cancer cell panel viability, ATPlite luminescence, 48 h; series mostly up to 57.5 µM
# Outline: as §1
# Tov-21-G = assay: as above; conditions: Gynecologic cancer cell panel viability, ATPlite luminescence, 48 h; series mostly up to 57.5 µM
# Outline: as §1
# Tov112D = assay: as above; conditions: Gynecologic cancer cell panel viability, ATPlite luminescence, 48 h; series mostly up to 57.5 µM
# Outline: as §1
# [1] = Drug repurposing screens with cells derived from glioblastoma tumor samples (AID 1345199); conditions: GBM patient neurospheres viability, ATP luminescence, 48 h; also: nearly all actives have a fitted effect of over 40% in size; also: potency is read from the fitted curve at half-maximal effect
# Outline: (§2)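 Four patient lines of CD133+ GBM neurospheres were screened at several concentrations; hits were retested in those lines plus three slower-growing GBM lines, using 48-hour treatment and ATP-based viability.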
# astro = assay: as above; conditions: viability, ATP luminescence, 48 h; series mostly up to 45.9 µM
# Outline: as §2
# [2] = qHTS assay for small molecule activators of the human pregnane X receptor (PXR) signaling pathway (AID 720659; call rule not given here)
# [3] = at 45.9 µM (top of the series), tumour line B
# [4] = at 45.9 µM (top of the series), tumour line D
# [5] = at 46.1 µM (top of the series), tumour line C
# [6] = at 20 µM (top of the series), tumour line C
# [7] = at 21.2 µM (top of the series), tumour line B
# [8] = at 21.2 µM (top of the series), tumour line D
compound,measurement,setting,value
CCn1cc(C(=O)O)c(=O)c2cc(F)c(N3CCN(C)CC3)cc21,Potency,PA-1,inactive
same,Potency,SKOV3,inactive
same,Potency,Tov-21-G,inactive
same,Potency,Tov112D,inactive
same,"activity, negative = cell killing",[1]; [3],-12.6%
same,"activity, negative = cell killing",[1]; [4],-0.981%
same,"activity, negative = cell killing",[1]; [5],-19.8%
same,Potency,astro,inactive
O=C(O)c1cn(C2CC2)c2cc(N3CCNCC3)c(F)cc2c1=O,Potency,PA-1,inactive
same,Potency,SKOV3,inactive
same,Potency,Tov-21-G,inactive
same,Potency,Tov112D,inactive
same,"activity, negative = cell killing",[1]; [6],-4.75%
same,"activity, negative = cell killing",[1]; [7],-18.6%
same,"activity, negative = cell killing",[1]; [8],4.14%
same,Potency,astro,inactive
CN(C)c1ccc(C(=C2C=CC(=[N+](C)C)C=C2)c2ccc(N(C)C)cc2)cc1,Potency,PA-1,0.447 µM (active)
same,Potency,SKOV3,0.316 µM (active)
same,Potency,Tov-21-G,1.78 µM (active)
same,Potency,Tov112D,2 µM (active)
same,outcome,[2],inactive
COc1cc(NCc2ccc3nc(N)nc(N)c3c2C)cc(OC)c1OC,Potency,PA-1,0.178 µM (active)
same,Potency,SKOV3,inactive
same,Potency,Tov112D,0.1 µM (active)
NC(=O)N1c2ccccc2CC(=O)c2ccccc21,Potency,PA-1,inactive
same,Potency,SKOV3,inactive
same,Potency,Tov-21-G,inactive
same,Potency,Tov112D,inactive
same,"activity, negative = cell killing",[1]; [3],-29.6%
same,"activity, negative = cell killing",[1]; [4],-1.67%
same,"activity, negative = cell killing",[1]; [5],-9.41%
same,Potency,astro,inactive
O=C(O)c1cccnc1,Potency,PA-1,inactive
same,Potency,SKOV3,inactive
same,Potency,Tov-21-G,inactive
same,Potency,Tov112D,inactive
same,"activity, negative = cell killing",[1]; [3],-10%
same,"activity, negative = cell killing",[1]; [4],-8.9%
same,"activity, negative = cell killing",[1]; [5],-28.3%
same,Potency,astro,inactive
COC(c1ccccc1)(c1ccccc1)[C@H](Oc1nc(C)cc(C)n1)C(=O)O,Potency,PA-1,inactive
same,Potency,SKOV3,inactive
same,"activity, negative = cell killing",[1]; [3],-11%
same,"activity, negative = cell killing",[1]; [4],-22.7%
same,"activity, negative = cell killing","[1]; at 46 µM (top of the series), tumour line A",-16.8%
same,"activity, negative = cell killing",[1]; [5],2.92%
CC(=O)[C@H]1CC[C@H]2[C@@H]3CC=C4C[C@@H](O)CC[C@]4(C)[C@H]3CC[C@]12C,Potency,PA-1,inactive
same,Potency,SKOV3,inactive
same,Potency,Tov-21-G,inactive
same,Potency,Tov112D,inactive
same,"activity, negative = cell killing",[1]; [3],-3.14%
same,"activity, negative = cell killing",[1]; [5],6.87%
same,Potency,astro,inactive
NC1(c2ccc(-c3nc4ccn5c(=O)[nH]nc5c4cc3-c3ccccc3)cc2)CCC1,Potency,PA-1,22.4 µM (active)
same,Potency,SKOV3,11.2 µM (active)
same,Potency,Tov112D,inactive
COCCCOc1cc(C[C@@H](C[C@H](N)[C@@H](O)C[C@H](C(=O)NCC(C)(C)C(N)=O)C(C)C)C(C)C)ccc1OC,Potency,PA-1,inactive
same,Potency,SKOV3,inactive
same,Potency,Tov-21-G,inactive
same,Potency,Tov112D,inactive
same,"activity, negative = cell killing",[1]; [3],9.07%
same,"activity, negative = cell killing",[1]; [4],12.6%
same,"activity, negative = cell killing",[1]; [5],3%
same,Potency,astro,inactive
N[C@@H](C(=O)N[C@@H]1C(=O)N2C(C(=O)O)=C(Cl)CS[C@H]12)c1ccccc1,"activity change, negative = cytotoxicity",PA-1,14.4% [at 11.6 µM]
same,"activity change, negative = cytotoxicity",SKOV3,12.2% [at 11.6 µM]
same,"activity change, negative = cytotoxicity",Tov-21-G,0.747% [at 11.6 µM]
same,"activity change, negative = cytotoxicity",Tov112D,2.46% [at 11.6 µM]
same,"activity, negative = cell killing",[1]; [3],-8.97%
same,"activity, negative = cell killing",[1]; [4],11.2%
same,"activity, negative = cell killing",[1]; [5],7.75%
same,Potency,astro,inactive
C[C@]12C=CC(=O)C=C1CC[C@@H]1[C@@H]2C(=O)C[C@@]2(C)[C@H]1CC[C@]2(O)C(=O)CO,Potency,PA-1,inactive
same,Potency,SKOV3,inactive
same,Potency,Tov-21-G,inactive
same,Potency,Tov112D,inactive
same,"activity, negative = cell killing",[1]; [3],-6.23%
same,"activity, negative = cell killing",[1]; [4],5.45%
same,"activity, negative = cell killing",[1]; [5],-7.06%
same,Potency,astro,inactive
CN(C)CCc1c[nH]c2ccc(C[C@H]3COC(=O)N3)cc12,Potency,PA-1,inactive
same,Potency,SKOV3,inactive
same,Potency,Tov-21-G,inactive
same,Potency,Tov112D,inactive
same,"activity, negative = cell killing",[1]; [3],-19.9%
same,"activity, negative = cell killing",[1]; [4],-11%
same,"activity, negative = cell killing",[1]; [5],4.56%
same,Potency,astro,inactive
CS(=O)(=O)c1ccc([C@@H](O)[C@@H](CO)NC(=O)C(Cl)Cl)cc1,Potency,PA-1,inactive
same,Potency,SKOV3,inactive
same,Potency,Tov112D,inactive
same,"activity, negative = cell killing",[1]; [6],-12.8%
same,"activity, negative = cell killing",[1]; [7],-9.12%
same,"activity, negative = cell killing",[1]; [8],-24.7%
same,"activity, negative = cell killing","[1]; at 21.3 µM (top of the series), tumour line A",-19.8%
same,Potency,astro,inactive
CCOC(=O)[C@H](CCc1ccccc1)N[C@H]1CCc2ccccc2N(CC(=O)O)C1=O,Potency,PA-1,inactive
same,Potency,Tov-21-G,inactive
same,Potency,Tov112D,inactive
CCCOc1ccc(C(=O)OCCN(CC)CC)cc1N,Potency,PA-1,inactive
same,Potency,SKOV3,inactive
same,Potency,Tov-21-G,inactive
same,Potency,Tov112D,inactive
same,"activity, negative = cell killing",[1]; [5],-16.2%
same,Potency,[1]; tumour line A,14.1 µM (active)
same,Potency,astro,inactive
Nc1nc(F)nc2c1ncn2[C@@H]1O[C@H](CO)[C@@H](O)[C@@H]1O,Potency,PA-1,inactive
same,Potency,SKOV3,inactive
same,Potency,Tov112D,17.8 µM (active)
same,"activity, negative = cell killing",[1]; [3],-27.2%
same,"activity, negative = cell killing",[1]; [5],-19% and -29.8%
same,Potency,[1]; tumour line A,10 µM (active)
same,Potency,[1]; tumour line D,20 µM (active)
CC(C)(Sc1cc(C(C)(C)C)c(O)c(C(C)(C)C)c1)Sc1cc(C(C)(C)C)c(O)c(C(C)(C)C)c1,Potency,PA-1,inactive
same,Potency,SKOV3,inactive
same,Potency,Tov-21-G,inactive
same,Potency,Tov112D,inactive
same,"activity, negative = cell killing",[1]; [6],-9.49%
same,"activity, negative = cell killing",[1]; [7],-22%
same,Potency,[1]; tumour line A,4.47 µM (active)
same,Potency,astro,inactive
Cc1cccc(N(C)C(=S)Oc2ccc3ccccc3c2)c1,Potency,PA-1,inactive
same,Potency,SKOV3,inactive
same,Potency,Tov-21-G,inactive
same,Potency,Tov112D,inactive
same,"activity, negative = cell killing",[1]; [6],-6.63%
same,"activity, negative = cell killing",[1]; [7],-15.9%
same,"activity, negative = cell killing",[1]; [8],-7.02%
same,Potency,astro,inactive

# Source: PubChem BioAssay (NCATS)
